Assay results from PubChem BioAssay (NCATS).
Results filed as inconclusive are left out. The source made the active and inactive calls. The call rests on the fitted dose curve; in most records, active means well fitted inhibition curve with a large enough effect; inconclusive means small, poorly fitted or top-dose-only effect; inactive means flat fitted curve, though single readings scatter.

Tested on: HEK293T
Assay: qHTS assay to identify novel small-molecules to repurpose for Merkel cell carcinoma treatment (AID 1296009); further: nearly all actives have a fitted effect of over 60% in size
Conditions: MCC and control cell lines, CellTiter-Glo viability, 72 h; series mostly up to 44.8 µM
Outline: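 Luminescence from CellTiter-Glo, read 10 min after addition at room temperature, reported viability following a 72 hr, 37 degree celsius treatment with NPC or MIPE compounds in titration; values normalized to plate controls.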

| Compound | outcome |
| --- | --- |
| CC(=O)NCCCCn1c2c(c3ccccc31)C(=O)NCC2 | inactive |
| Cc1nnc(C(C)C)n1C1CC2CCC(C1)N2CCC(NC(=O)C1CCC(F)(F)CC1)c1ccccc1 (centres undefined) | inactive |
| CC1=CC[C@]2(C(=O)O[C@@H]3O[C@H](CO[C@@H]4O[C@H](CO)[C@@H](O[C@@H]5O[C@@H](C)[C@H](O)[C@@H](O)[C@H]5O)[C@H](O)[C@H]4O)[C@@H](O)[C@H](O)[C@H]3O)CC[C@]3(C)C(CCC4[C@@]5(C)C[C@@H](O)[C@H](O)[C@@](C)(CO)C5CC[C@]43C)C2C1C (some centres undefined) | inactive [at 9.27 µM] |
| COc1ccc(/C=C/C(=O)O[C@@H]2[C@@H](O)[C@H](C)O[C@@H](OC3C4C=COC(O[C@@H]5O[C@H](CO)[C@@H](O)[C@H](O)[C@H]5O)C4C4(CO)OC34)[C@@H]2O)cc1OC (some centres undefined) | inactive [at 17.4 µM] |
| C=C(C)[C@H]1C[C@@H](O)C(=C)CC[C@@H](O)C(=C)[C@@H](O)C1 | inactive |
| CC1(C)CC2C(O)C3=C(CC(C)(O)C2C1)C(=O)OC3O (centres undefined) | inactive |
| Oc1ccc([C@H]2COc3cc(O)ccc3C2)cc1 | inactive |
| CC(=C/C(=O)O)/C=C/[C@]1(O)[C@@]2(C)CO[C@]1(C)C[C@H](O[C@@H]1O[C@H](CO)[C@@H](O)[C@H](O)[C@H]1O)C2 | inactive [at 17.4 µM] |
| C[C@@H]1C(=O)O[C@H]2[C@H]1CC[C@@]1(C)C(=O)C=C[C@](C)(O)[C@H]21 | inactive |
| CC1(C)C[C@H]2C3=CCC4[C@@]5(C)CC[C@H](O[C@H]6O[C@H](C(=O)O)[C@@H](O)[C@H](O)[C@H]6O[C@H]6O[C@H](CO)[C@@H](O)[C@H](O)[C@H]6O[C@@H]6O[C@H](CO)[C@@H](O)[C@H](O)[C@H]6O)[C@](C)(CO)C5CC[C@@]4(C)[C@]3(C)CC[C@@]2(C)[C@H](O[C@@H]2OC[C@H](O)[C@H](OC3O[C@H](CO)[C@@H](O)[C@H](O)[C@H]3O)[C@H]2O)[C@@H]1O (some centres undefined) | inactive [at 9.27 µM] |
| CC1(CO)CC2C(O)C(=O)C3(CO)CC3(C)C2C1 (centres undefined) | inactive |
| O=C(COc1ccc(Cl)cc1)NC1CCC(NC(=O)COc2ccc(Cl)cc2)CC1 (centres undefined) | inactive |
| OC[C@H]1O[C@@H](OC(CCCCc2ccc(O)cc2)CCc2ccc(O)cc2)[C@H](O[C@@H]2OC[C@](O)(CO)[C@H]2O)[C@@H](O)[C@@H]1O (some centres undefined) | inactive [at 17.4 µM] |
| C=C1CCC[C@]2(C)C[C@]3(O)OC(=O)C(C)=C3C[C@@H]12 | inactive |
| Nc1ncnc2c1ncn2[C@H]1CCCO1 | inactive |
| CC1=C2[C@@H]([C@H](C)CC[C@H]2/C=C(\C)C(=O)O)[C@H](O)C1 | inactive |
| CC1=CC(=O)CC(C)(C)C1CCC(C)OC1OC(COC(=O)c2cc(O)c(O)c(O)c2)C(O)C(O)C1O (centres undefined) | inactive [at 17.4 µM] |
| COC(=O)[C@H](CC1C=NC=N1)NCC12CC3CC(CC(C3)C1)C2 (some centres undefined) | inactive |
| CC1(C)CCCC2(C)C3=C(C(=O)OC3O)C(O)CC12 (centres undefined) | inactive |
| CC(=O)O[C@@H]1C[C@@]23C[C@@]24CC[C@H](OC2OC[C@@H](O)[C@H](O)[C@H]2O)C(C)(C)[C@@H]4CC[C@H]3[C@]2(C)CC3OC4(C[C@@H](C)C3[C@@]12C)OCC1(C)OC14 (some centres undefined) | inactive [at 17.4 µM] |

| Compound | outcome |
| --- | --- |
| C=CC1C(O[C@@H]2O[C@H](CO)[C@@H](O)[C@H](O)[C@H]2O)OC=C(C(=O)OC)C1CC(=O)O (some centres undefined) | inactive [at 17.4 µM] |
| C#Cc1cnc2[nH]c(=O)n(C(CC)CC)c2n1 | inactive |
| CC(C)C(=O)O[C@@H]1[C@@H](O)[C@@H](O[C@H]2O[C@H](CO)[C@@H](O)[C@H](O)[C@H]2O)O[C@H](CO)[C@H]1O | inactive [at 17.4 µM] |
| COc1cc(C)c(C(=O)O[C@H]2[C@@H](O)[C@H](n3ccc(=O)[nH]c3=O)O[C@@H]2CO)c(OC)c1 | inactive [at 17.4 µM] |
| C[C@@H]1O[C@@H](OC[C@H]2O[C@@H](OCC3CCC4CC3C4(C)C)[C@H](O)[C@@H](O)[C@@H]2O)[C@H](O)[C@H](O)[C@H]1O (some centres undefined) | inactive [at 17.4 µM] |
| CC1=CC(=O)C[C@H]2[C@@H]1CC[C@@H](C)[C@]21CO[C@H](c2ccoc2)C1=O | inactive |
| CC(C)c1ccc(CC(=O)N2CCC[C@@H](c3cccc(OC(C)(C)C(=O)O)c3)C2)cc1 | inactive |
| CC(=O)NC(CCC(=O)O)C(=O)NCCc1ccc(O)cc1 (centres undefined) | inactive |
| C=C[C@H]1[C@H](O[C@@H]2O[C@H](CO[C@@H]3OC[C@](O)(CO)[C@H]3O)[C@@H](O)[C@H](O)[C@H]2O)OC=C2C(=O)OCC[C@H]21 | inactive [at 17.4 µM] |
| c1ccc(Nc2nc3c(s2)CCCc2[nH]ncc2-3)nc1 | inactive |
| COC(=O)C1C(CC(C)=O)C=CC(O)C12Oc1cc(C)cc(O)c1C2=O (centres undefined) | inactive |
| COC(=O)C1=C[C@@H](O)[C@@H](O)[C@H](O[C@@H]2O[C@H](COC(=O)/C=C/c3ccccc3)[C@@H](O)[C@H](O)[C@H]2O)C1 | inactive [at 17.4 µM] |
| C/C=C(\C)C(=O)O[C@@H](C)[C@H]1CC[C@]2(O)C3CCC4C[C@@H](OC5CC(OC)C(OC6CC(OC)C(OC7CC(OC)C(OC8OC(C)C(OC9OC(CO)C(O)C(O)C9O)C(OC)C8O)C(C)O7)C(C)O6)C(C)O5)CC[C@]4(C)C3[C@H](O)[C@@H](O)[C@]12C (some centres undefined) | inactive [at 9.27 µM] |
| C[C@@]12C[C@]3(O)O[C@H](O1)[C@]1(COC(=O)c4ccccc4)[C@H]3C[C@@]12O[C@@H]1O[C@H](COC(=O)c2ccccc2)[C@@H](O)[C@H](O)[C@H]1O | inactive [at 17.4 µM] |
| C/C=C(\C)C(=O)O[C@H]1[C@H](O)[C@]2(COC(C)=O)[C@H](O)C[C@]3(C)C(=CCC4[C@@]5(C)CC[C@H](O[C@@H]6O[C@H](C(=O)O)[C@@H](O[C@@H]7O[C@H](CO)[C@@H](O)[C@H](O)[C@H]7O)[C@H](O)[C@H]6O[C@@H]6O[C@H](CO)[C@@H](O)[C@H](O)[C@H]6O)[C@](C)(CO)C5CC[C@]43C)[C@@H]2CC1(C)C (some centres undefined) | inactive [at 9.27 µM] |
| CCC(CC)n1ccc2c(C(=O)NCc3c(C)cc(C)[nH]c3=O)cc(C#N)cc21 | inactive |
| COc1cc(O[C@@H]2O[C@H](CO)[C@@H](O)[C@H](O)[C@H]2O)c(CCC(=O)OC[C@H]2O[C@@H](Oc3cc(OC)c(C4OC(=O)C(C)(O)C4O)cc3CCC(=O)O)[C@H](O)[C@@H](O)[C@@H]2O)cc1C1OC(=O)C(C)(O)C1O (some centres undefined) | inactive [at 9.27 µM] |
| CC(=O)O[C@H]1C[C@@H]2[C@]3(CC[C@]4(C)[C@@H](C5(C)CCC(C(C)(C)O)O5)[C@@H](O)C[C@@]24C)C[C@@]32CC[C@H](O[C@@H]3OC[C@@H](O)[C@H](O)[C@H]3O)C(C)(C)[C@H]12 (some centres undefined) | inactive [at 17.4 µM] |
| CC1(C)CCC[C@@]2(C)[C@H]1[C@H](O)C=C1COC(=O)[C@@]12O | inactive |
